According to PubChem BioAssay AID1159580 (chemical genetic matrix, 2015):
Several values for one entry are separate records, joined by “and”; a condition that tells them apart may be missing. Identical values can stand only once. The campaign covered roughly 5,500 compounds. About 2,000 (36%) were called active. Another 18% or so got no clear call; they are omitted. Rule as the data show it: active = normalized growth mostly below about 0.91 (no sharp cut-off); inconclusive = no clear call, values can overlap the other calls; inactive = mostly above about 0.92. The list shows a part of the results.

Assay: chemical genetic growth profiling, strain panel (AID 1159580);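 also: tested at 20 µM; growth read once vehicle control cultures reached saturation at 30 °C; 1 = growth at the plate median or of vehicle wells; lower values mean less growth of the strain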
Conditions: growth OD

Measured: normalized growth

NC(CO)C(=O)NNCc1ccc(O)c(O)c1O (configuration not stated)
active: S. cerevisiae deletion strains, locus YMR058W, strain fet3, active compounds read low 0.688 | S. cerevisiae deletion strains, locus YNL209W, strain ssb2, active compounds read low 0.9
inactive: S. cerevisiae deletion strains, locus YJR066W, strain TOR1, active compounds read low 0.99 | S. cerevisiae deletion strains, locus YJR075W, strain HOC1, active compounds read low 1.01 and 0.944 | S. cerevisiae deletion strains, locus YKL009W, strain mrt4, active compounds read low 0.973 | S. cerevisiae deletion strains, locus YKL068W, active compounds read low 1.01 | S. cerevisiae deletion strains, locus YKL085W, strain MDH1 (second series), active compounds read low 1 | S. cerevisiae deletion strains, locus YKL085W, strain MDH1, active compounds read low 1 | S. cerevisiae deletion strains, locus YKL160W, strain elf1, active compounds read low 1.02 | S. cerevisiae deletion strains, locus YKR001C, strain vps1, active compounds read low 0.986 | S. cerevisiae deletion strains, locus YKR026C, strain gcn3, active compounds read low 0.991 | S. cerevisiae deletion strains, locus YKR091W, strain srl3, active compounds read low 0.993 | S. cerevisiae deletion strains, locus YLL001W, strain dnm1, active compounds read low 1.03 | S. cerevisiae deletion strains, locus YLL026W, active compounds read low 1.02 | S. cerevisiae deletion strains, locus YLL041C, strain sdh2, active compounds read low 1 | S. cerevisiae deletion strains, locus YLR027C, strain aat2, active compounds read low 1.01 | S. cerevisiae deletion strains, locus YLR039C, strain RIC1, active compounds read low 1.01 | S. cerevisiae deletion strains, locus YLR058C, strain SHM2, active compounds read low 1.01 | S. cerevisiae deletion strains, locus YLR102C, strain apc9, active compounds read low 0.983 | S. cerevisiae deletion strains, locus YLR113W, strain HOG1, active compounds read low 1.1 | S. cerevisiae deletion strains, locus YLR221C, strain rsa3, active compounds read low 0.951 | S. cerevisiae deletion strains, locus YLR258W, strain gsy2, active compounds read low 0.974 | S. cerevisiae deletion strains, locus YLR262C, strain YPT6 (second series), active compounds read low 0.915 | S. cerevisiae deletion strains, locus YLR262C, strain YPT6, active compounds read low 1.04 | S. cerevisiae deletion strains, locus YLR268W, strain sec22, active compounds read low 0.984 | S. cerevisiae deletion strains, locus YLR320W, strain mms22, active compounds read low 0.987 | S. cerevisiae deletion strains, locus YLR330W, strain CHS5, active compounds read low 1.01 | S. cerevisiae deletion strains, locus YLR342W, strain FKS1 (second series), active compounds read low 1.06 | S. cerevisiae deletion strains, locus YLR342W, strain FKS1, active compounds read low 1.01 | S. cerevisiae deletion strains, locus YLR357W, strain rsc2, active compounds read low 0.911 | S. cerevisiae deletion strains, locus YLR370C, strain arc18, active compounds read low 0.995 | S. cerevisiae deletion strains, locus YLR371W, strain rom2, active compounds read low 0.991 | S. cerevisiae deletion strains, locus YLR384C, strain iki3, active compounds read low 1 | S. cerevisiae deletion strains, locus YLR418C, strain cdc73, active compounds read low 0.98 | S. cerevisiae deletion strains, locus YML016C, strain PPZ1, active compounds read low 1.01 | S. cerevisiae deletion strains, locus YML032C, strain rad52, active compounds read low 0.993 | S. cerevisiae deletion strains, locus YML120C, strain ndi1, active compounds read low 1.01 | S. cerevisiae deletion strains, locus YML124C, strain tub3, active compounds read low 0.996 | S. cerevisiae deletion strains, locus YMR078C, strain ctf18, active compounds read low 0.992 | S. cerevisiae deletion strains, locus YMR125W, strain sto1, active compounds read low 1.01 | S. cerevisiae deletion strains, locus YMR129W, active compounds read low 0.992 | S. cerevisiae deletion strains, locus YMR205C, strain PFK2, active compounds read low 1.07 | S. cerevisiae deletion strains, locus YMR223W, strain ubp8, active compounds read low 1.01 | S. cerevisiae deletion strains, locus YMR231W, strain pep5, active compounds read low 0.991 | S. cerevisiae deletion strains, locus YMR307W, strain GAS1, active compounds read low 1 and 0.976 | S. cerevisiae deletion strains, locus YNL067W, strain RPL9B, active compounds read low 0.984 | S. cerevisiae deletion strains, locus YNL071W, strain lat1, active compounds read low 1.01 | S. cerevisiae deletion strains, locus YNL153C, strain GIM3, active compounds read low 1 | S. cerevisiae deletion strains, locus YNL175C, strain NOP13, active compounds read low 0.988 | S. cerevisiae deletion strains, locus YNL183C, strain NPR1, active compounds read low 0.99 | S. cerevisiae deletion strains, locus YNL197C, strain WHI3, active compounds read low 0.935 | S. cerevisiae deletion strains, locus YNL224C, strain SQS1, active compounds read low 1.01 | S. cerevisiae deletion strains, locus YNL233W, strain BNI4, active compounds read low 0.998 | S. cerevisiae deletion strains, locus YNL248C, strain rpa49, active compounds read low 0.946 | S. cerevisiae deletion strains, locus YNL250W, strain rad50, active compounds read low 0.983 | S. cerevisiae deletion strains, locus YNL271C, strain bni1, active compounds read low 1 | S. cerevisiae deletion strains, locus YNL298W, strain CLA4, active compounds read low 0.988 | S. cerevisiae deletion strains, locus YNL307C, strain MCK1, active compounds read low 0.982 | S. cerevisiae deletion strains, locus YNL322C, strain KRE1 (second series), active compounds read low 0.999 | S. cerevisiae deletion strains, locus YNR049C, strain mso1, active compounds read low 0.99 | S. cerevisiae deletion strains, locus YNR052C, strain pop2, active compounds read low 1.01 | S. cerevisiae deletion strains, locus YOL012C, strain htz1 0.788 | S. cerevisiae deletion strains, locus YOL147C, strain pex11, active compounds read low 0.98 | S. cerevisiae deletion strains, locus YOR001W, strain rrp6, active compounds read low 1.03 | S. cerevisiae deletion strains, locus YOR061W, strain CKA2, active compounds read low 1.01 | S. cerevisiae deletion strains, locus YOR069W, strain VPS5, active compounds read low 1 | S. cerevisiae deletion strains, locus YOR070C, strain gyp1, active compounds read low 0.972 | S. cerevisiae deletion strains, locus YOR080W, strain dia2, active compounds read low 1.01 | S. cerevisiae deletion strains, locus YOR083W, strain WHI5 (second series), active compounds read low 0.978 | S. cerevisiae deletion strains, locus YOR083W, strain WHI5, active compounds read low 0.986 | S. cerevisiae deletion strains, locus YOR106W, strain vam3, active compounds read low 0.948 | S. cerevisiae deletion strains, locus YOR136W, strain idh2, active compounds read low 0.97 | S. cerevisiae deletion strains, locus YOR144C, strain elg1, active compounds read low 0.987 | S. cerevisiae deletion strains, locus YOR184W, strain ser1, active compounds read low 0.993 | S. cerevisiae deletion strains, locus YOR231W, strain MKK1, active compounds read low 1.07 | S. cerevisiae deletion strains, locus YOR265W, strain rbl2, active compounds read low 0.996 | S. cerevisiae deletion strains, locus YOR270C, strain vph1, active compounds read low 0.996 | S. cerevisiae deletion strains, locus YOR290C, strain snf2, active compounds read low 0.957 | S. cerevisiae deletion strains, locus YOR316C, strain cot1, active compounds read low 0.991 | S. cerevisiae deletion strains, locus YPL051W, strain arl3, active compounds read low 0.973 | S. cerevisiae deletion strains, locus YPL055C, strain LGE1, active compounds read low 1.01 and 0.959 | S. cerevisiae deletion strains, locus YPL078C, strain atp4, active compounds read low 1.02 | S. cerevisiae deletion strains, locus YPL106C, strain sse1, active compounds read low 0.936 | S. cerevisiae deletion strains, locus YPL240C, strain hsp82, active compounds read low 0.991 | S. cerevisiae deletion strains, locus YPL241C, strain CIN2, active compounds read low 1.01 | S. cerevisiae deletion strains, locus YPL256C, strain CLN2, active compounds read low 1.09 | S. cerevisiae deletion strains, locus YPR119W, strain clb2, active compounds read low 0.999 | S. cerevisiae deletion strains, locus YPR141C, strain kar3, active compounds read low 0.987 | S. cerevisiae deletion strains, locus YPR163C, strain tif3, active compounds read low 0.991 | S. cerevisiae deletion strains, locus YPR167C, strain met16, active compounds read low 0.994 | S. cerevisiae deletion strains, strain wtn01, active compounds read low 1.02 | S. cerevisiae strains, strain wild type, active compounds read low 1
